Results as given in the supplement of paper PMC3656093.
± gives the standard deviation of the averaged measurements. The full ranking holds about 1,900 compounds; the median of “CD40L-induced NF-kB luciferase activity, plate-corrected, relative to DMSO (0) and IKK inhibitor VII (-100) controls” is about 0.032, and the lowest 2% start at about -26. The sample as a whole holds a higher share of the lowest values than the screen did.

Each compound was assayed on BL2-NFkB-Luc (assay: CD40L-induced NF-kB luciferase activity, plate-corrected, relative to DMSO (0) and IKK inhibitor VII (-100) controls (% normalized activity); higher = more NF-kB reporter activity (less inhibition)). Settings: 9.4 µM; stimulus: tCD40L 64 ng/ml; 4.5 h.
Procedure: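 BL2 B cells with a stable NF-kB response-element luciferase reporter (BL2-NFkB-Luc), 384-well. Cells were pre-incubated with compound at 9.4 uM for 1 h at 37 C, then stimulated with 64 ng/ml trimerized CD40L for 4.5 h; luciferase was read with Steady-Glo. Signal was normalised per plate in Genedata (median DMSO neutral control = 0, median IKK inhibitor VII at 50 uM = -100) with Assay Median plate-pattern correction; duplicate plates.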

Structure (SMILES) | CD40L-induced NF-kB luciferase activity
C[C@]12CCC(=O)C=C1CC[C@@H]1[C@@H]2C(=O)C[C@@]2(C)[C@H]1CC[C@]2(O)C(=O)CO | -6.47 ± 2
O=C1OC(c2ccc(O)cc2)(c2ccc(O)cc2)c2ccccc21 | 0.943 ± 1.8
COc1cc2c(cc1OC)C(c1cc3ccccc3oc1=O)=NC(C)(C)C2 | -0.782 ± 0.12
CCCC1O[C@@H]2C[C@H]3[C@@H]4CCC5=CC(=O)C=C[C@]5(C)[C@H]4[C@@H](O)C[C@]3(C)[C@]2(C(=O)CO)O1 (some centres not stated) | -26 ± 0.65
O=C(Nc1c(C(=O)O)[nH]c2ccccc12)NC1CCCCC1 | -0.728 ± 0.3
CC12CCC(C(=O)N3CCc4ccccc43)(CC1=O)C2(C)C (configuration not stated) | -7.25 ± 2.2
CCn1c(/C=C/c2ccccc2)nc2ccccc2c1=O | 4.25 ± 3.8
C[C@@H]1C[C@H]2[C@@H]3C[C@H](F)C4=CC(=O)C=C[C@]4(C)[C@@]3(F)[C@@H](O)C[C@]2(C)[C@@]1(O)C(=O)COC(=O)C(C)(C)C | -29.5 ± 1.7
CC(=O)[C@@]1(O)CC[C@H]2[C@@H]3CCC4=CC(=O)CC[C@]4(C)[C@H]3[C@@H](O)C[C@@]21C | -12.9 ± 3.2
COc1cc2c(cc1OC)C(=S)NC(C)(C)C2 | -9.01 ± 2.9
O=C(NN=Cc1ccc([N+](=O)[O-])o1)c1ccc(O)cc1 | -1.71 ± 0.97
COc1ccc(CC(=O)Nc2cccc(C(=O)Nc3ccccc3C(=O)O)c2)cc1OC | -2.42 ± 3.4
COc1ccccc1C1C(C#N)=C(N)Oc2c1oc(CO)cc2=O (configuration not stated) | -1.31 ± 0.27
CC(=O)OCC(=O)C1=CCC2C3CCC4=CC(=O)C=CC4(C)C3(F)C(OC(C)=O)CC12C (configuration not stated) | -4.87 ± 4.6
CCOc1ccccc1C(=O)NCCC(=O)O | -1.43 ± 3.9
O=c1c2ccccc2nc2n1-c1ccccc1CCC2 | -5.01 ± 3.7
C=CCOC(=O)C1=C(C)NC(=O)NC1/C=C/c1ccccc1OC (configuration not stated) | -0.888 ± 0.046
CC(=O)O[C@H]1CC[C@H]2[C@@H]3CCc4cc(O)ccc4[C@H]3CC[C@]12C | -3.39 ± 3.8
CC(C)OC(=O)c1ccc(NC(=O)c2cncc(Br)c2)cc1 | 4.22 ± 5
Cc1ccc(C(=O)NC(=S)NCCCN2CCOCC2)cc1 | 8.31 ± 1.3
CCN(CC)CCCNC(=O)C1c2ccccc2Oc2ccccc21 | -3.46 ± 0.27
Cc1cccc(N2C(=O)C3C(c4ccccc4)OC4(C(=O)c5ccccc5C4=O)C3C2=O)c1 (configuration not stated) | -0.286 ± 0.72
Cc1ccc2c(c1)c(=O)c1c3n2CCN(C(=O)CCl)C3CC1 (configuration not stated) | -2.91 ± 2.5
COc1ccc(-c2coc3cc(OC(=O)N4CCOCC4)ccc3c2=O)cc1 | 5.32 ± 1.2
Cc1ccc(C=NNc2nc(C(C)(C)C)cs2)o1 | 37 ± 13

Structure (SMILES) | CD40L-induced NF-kB luciferase activity
O=C(CCCN1C(=O)/C(=C\c2cccs2)SC1=S)Nc1ccccn1 | -2.54 ± 1.1
CCCCC[C@H](O)/C=C/[C@@H]1[C@@H](CCCCCCC(=O)O)[C@@H](O)C[C@H]1O | -29.5 ± 5.2
C[C@@H]1C[C@H]2[C@@H]3C[C@H](F)C4=CC(=O)C=C[C@]4(C)[C@@]3(F)[C@@H](O)C[C@]2(C)[C@@]1(O)C(=O)CO | -27.2 ± 0.89
CC1/C(=C\c2ccc(Cl)cc2)C(=O)C2CC1C2(C)C (configuration not stated) | 3.76 ± 2.7
Cc1oc2ccc(OC(=O)c3cccs3)cc2c1C(=O)OC(C)C | 6.48 ± 1
CC(=O)[C@@]1(O)CC[C@H]2[C@@H]3C[C@H](C)C4=CC(=O)CC[C@]4(C)[C@H]3CC[C@@]21C | -15.7 ± 2.4
CCCCCCCC(=O)OCC(=O)[C@@]1(O)CC[C@H]2[C@@H]3CCC4=CC(=O)CC[C@]4(C)[C@H]3[C@@H](O)C[C@@]21C | -24.2 ± 1.8
C(=C\c1ccc2ccccc2n1)/c1ccccc1 | -56 ± 3.4
O=C1C=CC(=O)C(C2=C3C(=O)N(CCc4ccccc4)CC(=O)N3CCC2)=C1 | -42.7 ± 2.4
COc1ccc2oc(C)c(C(N)=O)c2c1 | 5.21 ± 2.3
N#C/C(=C/c1ccccc1)C(=O)NCc1ccccc1 | -1.8 ± 1.4
CC1(C)O[C@@H]2C[C@H]3[C@@H]4C[C@H](F)C5=CC(=O)C=C[C@]5(C)[C@@]4(F)[C@@H](O)C[C@]3(C)[C@]2(C(=O)CO)O1 | -23.7 ± 1.8
CCC(=O)O[C@]1(C(=O)CCl)[C@@H](C)C[C@H]2[C@@H]3CCC4=CC(=O)C=C[C@]4(C)[C@@]3(F)[C@@H](O)C[C@@]21C | -21.44 ± 0.014
Cc1cccc(Nc2ncccc2C(=O)O)c1C | -3.873 ± 0.016
CCN(CC)C1=C(Cl)C(=O)C(Cl)C12OCCO2 (configuration not stated) | -4.69 ± 4.8
COc1ccc(C(=O)NCc2cccnc2)cc1 | -2.51 ± 0.59
CC(C)C1CC(CCNCc2ccc(N(C)C)cc2)(c2ccccc2)CCO1 (configuration not stated) | -4.73 ± 11
Cc1cc(O)c(C(C)C)cc1C1(c2cc(C(C)C)c(O)cc2C)OC(=O)c2ccccc21 | -36.1 ± 2.9
CC(=O)OCC(=O)[C@@]1(O)CC[C@H]2[C@@H]3CCC4=CC(=O)CC[C@]4(C)[C@H]3[C@@H](O)C[C@@]21C | -31.1 ± 6.7
C[C@]12C=CC(=O)C=C1CCC1C3CC[C@](O)(C(=O)CO)[C@@]3(C)CC3OC312 (some centres not stated) | -7.42 ± 5.5
Cc1cc(C=NO)c(C)n1-c1ccc(Br)cc1 | -0.84 ± 0.39
COc1ccc(C(=O)Nc2cccc3cccnc23)cc1OC | 19.3 ± 10
COc1ccc(C2C(=O)c3ccccc3C2=O)cc1 | 0.868 ± 0.29
Cn1c(=O)[nH]c2nnc(-c3ccc(Cl)c(Cl)c3)nc2c1=O | 25.5 ± 4.7
CCCCC(=O)O[C@]1(C(=O)CO)CC[C@H]2[C@@H]3CCC4=CC(=O)CC[C@]4(C)[C@H]3[C@@H](O)C[C@@]21C | -43.1 ± 20

Structure (SMILES) | CD40L-induced NF-kB luciferase activity
CC(=O)OCC(=O)[C@@]1(O)[C@H](C)C[C@H]2[C@@H]3CCC4=CC(=O)C=C[C@]4(C)[C@@]3(F)[C@@H](O)C[C@@]21C | -27.6 ± 1
O=C1c2ccccc2N2C(=O)c3ccccc3C2N1Cc1ccco1 (configuration not stated) | -3.98 ± 15
COc1cc(OC)cc(C(C)=O)c1 | -2.98 ± 1.2
CC1(C)c2ccccc2N2CC(=O)N(CC(N)=O)C21C (configuration not stated) | 1.75 ± 1.9
Cc1cc(O)c(C(=O)Cc2csc(C)n2)c(O)c1 | 45.9 ± 3.3
Cc1ccc(OCc2nc(-c3cccnc3)no2)cc1C | 34.5 ± 7.5
CCOCC(=O)Nc1ccccc1C(=O)N1CCOCC1 | -5 ± 1
CC(C)c1ccc(OCc2ccc(C(=O)O)o2)cc1 | -32.6 ± 4.2
O=C(OCCN1CCOCC1)c1cccs1 | -4.77 ± 5.6
Cc1oc(C=NNC(=O)CC2(C)OCCO2)cc1Br | -0.742 ± 2.4
C[C@]12CCC(=O)C=C1CC[C@@H]1[C@@H]2[C@@H](O)C[C@@]2(C)[C@H]1CC[C@]2(O)C(=O)COC(=O)CCC(=O)O | -23.2 ± 7.1
O=C1CCCC(=O)C1=Cc1c[nH]c2ccccc12 | -7.53 ± 0.79
CCCC(=O)O[C@]1(C(=O)CO)CC[C@H]2[C@@H]3CCC4=CC(=O)CC[C@]4(C)[C@H]3[C@@H](O)C[C@@]21C | -31.6 ± 7.7
CC(/C=C1\SC(=O)N(CCCC(=O)O)C1=O)=C\c1ccccc1 | -84.08 ± 0.44
Cc1ccccc1C(=O)Oc1ccc(Sc2ccc(O)cc2)cc1 | 2.2 ± 3.6
COc1ccc(/C=C/C(=O)NC(=S)NN2CCCCC2c2cccnc2)cc1 (configuration not stated) | 1.59 ± 3.4
COc1ccc(/C=C\C(=O)c2c(O)ccc3c(C)cc(=O)oc23)cc1OC | -14 ± 3.3
O=c1ccn([C@@H]2O[C@H](CO)[C@@H](O)[C@H]2O)c(=O)[nH]1 | -6.55 ± 1.5
CN(CCc1cnn(C)c1)Cc1nc(CC2CC2)no1 | -0.906 ± 0.31
N/C(=N\OC(=O)c1cccc(Br)c1)c1ccncc1 | 2.67 ± 0.79
CC1CCCC(C)N1NC(=O)c1ccc(Cl)c(S(N)(=O)=O)c1 (configuration not stated) | 4.34 ± 1.3
O=C(NC1CCCCC1)c1cc2nc(-c3ccco3)cc(C(F)(F)F)n2n1 | 1.55 ± 1.8
O=C(O)c1ccc(C(=O)C(=O)c2ccccc2)cc1 | -6.47 ± 15
CC1(C)O[C@@H]2C[C@H]3[C@@H]4CCC5=CC(=O)C=C[C@]5(C)[C@@]4(F)[C@@H](O)C[C@]3(C)[C@]2(C(=O)CO)O1 | -31.3 ± 5.1
CC(=O)O[C@H]1C(=O)[C@@]2(C)[C@H]([C@H](OC(=O)c3ccccc3)[C@]3(O)C[C@H](OC(=O)[C@H](O)C(NC(=O)c4ccccc4)c4ccccc4)C(C)=C1C3(C)C)[C@]1(OC(C)=O)CO[C@@H]1C[C@@H]2O (some centres not stated) | -33.4 ± 1.3

Structure (SMILES) | CD40L-induced NF-kB luciferase activity
O=C(NCc1ccc(N2CCCC2=O)cc1)c1cccc(Cl)c1 | 0.303 ± 1.9
CCCCC[C@H](O)/C=C/[C@@H]1[C@@H](C/C=C\CCCC(=O)O)[C@@H](O)C[C@H]1O | -2.36 ± 2.1
CCCCC[C@H](O)/C=C/[C@@H]1[C@@H](C/C=C\CCCC(=O)OC)[C@@H](O)C[C@H]1O | -2.47 ± 3.2
CCn1c(=N)c(C(=O)NC)cc2c(=O)n3cccc(C)c3nc21 | 0.825 ± 8.5
COc1ccc(-c2cc(=Nc3ccc(C)cc3)c3ccccc3o2)cc1 | 2.07 ± 3
COc1cc2nc(-c3ccccc3)nc(N3CCCC3)c2cc1OC | 14.1 ± 1.1
CCCCCC(=O)O[C@]1(C(C)=O)CC[C@H]2[C@@H]3CCC4=CC(=O)CC[C@]4(C)[C@H]3CC[C@@]21C | -8.91 ± 0.8
CCOC(=O)c1cccc(C(=O)OCC)n1 | -2.95 ± 2.1
C/C=C/c1ccc(OCCCCN2CC(C)CC(C)C2)c(OC)c1 (configuration not stated) | 1.73 ± 0.88
CCCC(=O)O[C@]1(C(=O)CCl)[C@@H](C)C[C@H]2[C@@H]3CCC4=CC(=O)C=C[C@]4(C)[C@@]3(F)C(=O)C[C@@]21C | -27.9 ± 3.7
CCCC(=O)O[C@]1(C(=O)COC(C)=O)CC[C@H]2[C@@H]3C[C@H](F)C4=CC(=O)C=C[C@]4(C)[C@@]3(F)[C@@H](O)C[C@@]21C | -17.6 ± 1.6
CCOC(=O)C(=Cc1ccccc1OC)C(=O)OCC | -29 ± 6.1
COc1cccc(CN2CCN(C(=O)c3ccc(-c4ccccc4)cc3)CC2)c1 | -7.33 ± 1.1
Cc1ccc(S(=O)(=O)NC(C(=O)Oc2cc3oc(=O)cc(C)c3cc2Cl)C(C)C)cc1 (configuration not stated) | -3.08 ± 0.98
C=C(C)c1nc2cc(OC)c(OC)cc2c(=O)o1 | -30.6 ± 9.3
COC(=O)c1ccc(NC(=O)C23CCC(C)(C(=O)O2)C3(C)C)cc1 (configuration not stated) | -0.16 ± 13
O=C(O)[C@@H](O)c1ccccc1 | -1.47 ± 0.027
COc1ccc(C2=CC(=O)C=CC2=O)cc1 | -5.93 ± 5.3
C[C@]12CCC(=O)C=C1CC[C@@H]1[C@@H]2[C@@H](O)C[C@@]2(C)[C@H]1CC[C@]2(O)C(=O)CO | -24.3 ± 5.5
C[C@]12C[C@H](O)[C@H]3[C@@H](CCC4=CC(=O)CC[C@@]43C)[C@@H]1CC[C@@H]2C(=O)CO | -19.6 ± 8.2
CCOCC(=O)Nc1nc2ccccc2s1 | 50.7 ± 10
COc1cc2oc(-c3ccc(O)cc3)cc(=O)c2c(OC)c1O | 2.41 ± 4.4
